# An excerpt weighted towards active compounds, which were near 3.5% of everything screened.
# LmPK inhibitor: LmPK (Leishmania mexicana) enzyme inhibition; Potency, µM (titrated, usually from 57.5 µM), without a hit: top-dose activity change, negative = inhibition, most hits filed as inhibitors; purified LmPK, Kinase-Glo ATP luminescence, 1 h; 290,000 compounds, 0.37% hits; further: on the % scale 0 is the no-effect control and ±100 the full control effect
#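 Screened at intermediate enzyme activity to detect both inhibitors and activators: LmPK at 0.1 nM, with a 0.5 nM enzyme column as activation reference. PEP 0.5 mM, ADP 0.1 mM; ATP detected by luminescence after 1 h.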
# Giardia FBPA inh-1: blocks Giardia fructose-bisphosphate aldolase activity; 290,000 compounds, 0.71% hits; AID 2451; A8B2U2; purified Giardia FBPA; Potency, µM (top dose mostly 59.6 µM), without a hit: top-dose activity, negative = inhibition, actives largely listed as inhibitors; further: on the % scale 0 is the no-effect control and ±100 the full control effect; nearly all actives have a fitted effect of over 55% in size
# Target sequence (A8B2U2 whole entry, looked up): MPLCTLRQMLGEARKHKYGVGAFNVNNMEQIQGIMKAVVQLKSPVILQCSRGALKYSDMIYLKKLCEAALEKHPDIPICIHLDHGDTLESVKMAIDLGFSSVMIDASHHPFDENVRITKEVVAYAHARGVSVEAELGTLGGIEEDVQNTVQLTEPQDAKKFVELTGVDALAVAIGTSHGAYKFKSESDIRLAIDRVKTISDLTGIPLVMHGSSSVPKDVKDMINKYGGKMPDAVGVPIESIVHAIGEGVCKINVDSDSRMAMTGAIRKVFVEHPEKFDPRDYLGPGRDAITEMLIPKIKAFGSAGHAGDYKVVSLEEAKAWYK
#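 40 nM FBPA preincubated 10 min at RT with compound (up to 57.5 uM final), then substrate plus GAPDH/TPI/NAD/arsenate coupling and diaphorase/resazurin added. Fluorescence read after 20 min at RT, 525/598 nm.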
# Tb PYK inh: blocks Trypanosoma brucei pyruvate kinase. Potency, µM (doses to about 76.8 µM), for inactives: at the top dose activity, negative = inhibition, actives largely listed as inhibitors. TbPYK enzyme, Kinase-Glo Plus ATP luminescence, 45 min. Q57TT1. 410,000 compounds, 0.12% hits; further: on the % scale 0 is the no-effect control and ±100 the full control effect; nearly all actives have a fitted effect of over 50% in size
#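 Activity of T. brucei pyruvate kinase was followed by Kinase-Glo Plus luminescence after the enzyme reacted 45 min at room temperature with 130 uM ADP (final) and substrate. Test compounds were added before ADP at multiple concentrations.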
# Sm TGR inh: S. mansoni TGR enzyme inhibition. AID 485364. purified TGR, DTNB reduction, TNB absorbance 405 nm. Potency, µM (titrated, usually from 114 µM), without a hit: at the highest dose activity change, negative = inhibition, most hits filed as inhibitors. 360,000 compounds, 3% hits; further: on the % scale 0 is the no-effect control and ±100 the full control effect; nearly all actives have a fitted effect of over 60% in size
#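 Kinetic colorimetric format: TGR-catalysed, NADPH-driven DTNB reduction monitored via TNB absorbance. Enzyme dispensed at 20 nM; compound exposure 15 min at room temperature before reaction start.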
# RE007 growth inh: less growth of the S. pombe RE007 Vpr strain. S. pombe RE007 Vpr strain, BacTiter-Glo ATP luminescence, 24 h. Potency, µM (highest dose often 92.2 µM), inactives show top-dose activity change, negative = less growth, hits mostly inhibitors. 360,000 compounds, 0.21% hits. AID 651644; active means well fitted falling curve with a large enough effect; inconclusive means small, poorly fitted or top-dose-only effect; inactive means no such curve, though single readings can be large or run the other way; further: on the % scale 0 is the no-effect control and ±100 the full control effect; nearly all actives have a fitted effect of over 50% in size
#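 Fission yeast RE007 carrying one integrated HIV-1 vpr copy, seeded at OD 0.01 in PMG+AL medium with 23 nL pinned compound. Grown 24 h at 30 degrees; viability read by BacTiter-Glo luminescence after 5 min.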
# NS1 function inh: influenza NS1 inhibition; 270,000 compounds, 0.4% hits; Potency, µM (doses to about 46.1 µM), without a hit: top-dose activity, positive = more growth; AID 2326; calls by dose curve; further: actives are rising curves; nearly all actives have a fitted effect of over 50% in size
#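 Growth recovery, yeast-based: influenza A NS1 expressed in S. cerevisiae causes slow growth, and suppressors are detected by OD600. The parent strain without NS1 is used as positive control.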
# Giardia growth: Giardia lamblia growth inhibition. shares compounds with Giardia FBPA inh-1. Giardia lamblia trophozoite growth inhibition. Potency, µM (titrated, usually from 57.5 µM), without a hit: at the top dose activity change, negative = inhibition, hits mostly inhibitors. 1,500 compounds, 5% hits;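 further: trophozoites exposed to compound for 48 h at 37 °C; on the % scale 0 is the no-effect control and ±100 the full control effect; nearly all actives have a fitted effect of over 70% in size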
# Mammal cell tox: counter-screen for Giardia aldolase inhibitors: mammalian cell toxicity | shares compounds with Giardia FBPA inh-1 | mammalian cell viability counter-screen, qHTS | Potency, µM (doses to about 57.5 µM), inactives show at the top dose viability change, negative = toxicity, actives largely listed as inhibitors | 1,500 compounds, 4% hits;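 further: Chinese hamster ovary cells used as mammalian cytotoxicity surrogate; viability measured as cellular ATP by luminescence; compound exposure lasted 48 h before reading; on the % scale 0 is the no-effect control and ±100 the full control effect; nearly all actives have a fitted effect of over 60% in size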
# Giardia FBPA inh-2: confirmation of Giardia fructose-bisphosphate aldolase inhibitors | Potency, µM (titrated, usually from 57.5 µM), for the others: top-dose activity change, negative = inhibition, most hits filed as inhibitors | shares compounds with Giardia FBPA inh-1 | purified Giardia aldolase enzyme activity, qHTS | 1,500 compounds, 5% hits; further: on the % scale 0 is the no-effect control and ±100 the full control effect; nearly all actives have a fitted effect of over 45% in size
# Rabbit aldolase: rabbit FBP aldolase inhibition by Giardia aldolase hits; shares compounds with Giardia FBPA inh-1; 1,500 compounds, 4% hits; Potency, µM (series often up to 57.5 µM), for the others: at the highest dose activity, negative = inhibition, hits mostly inhibitors; Rabbit muscle FBPA enzyme inhibition, selectivity counter-screen; AID 2794; further: on the % scale 0 is the no-effect control and ±100 the full control effect; nearly all actives have a fitted effect of over 60% in size
# Target sequence (P00883 whole entry, looked up): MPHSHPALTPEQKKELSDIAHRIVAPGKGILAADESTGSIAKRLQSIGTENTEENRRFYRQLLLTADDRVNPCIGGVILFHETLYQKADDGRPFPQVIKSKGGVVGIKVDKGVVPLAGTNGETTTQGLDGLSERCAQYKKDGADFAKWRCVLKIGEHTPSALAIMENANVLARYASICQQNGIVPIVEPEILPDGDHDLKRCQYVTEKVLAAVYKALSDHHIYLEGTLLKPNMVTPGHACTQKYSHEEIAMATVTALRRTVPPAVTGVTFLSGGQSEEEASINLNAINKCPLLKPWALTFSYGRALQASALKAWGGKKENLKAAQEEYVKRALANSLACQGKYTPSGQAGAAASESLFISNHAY
# GAPDH coupling: counter-screen for Giardia aldolase inhibitors: GAPDH coupling enzyme | shares compounds with Giardia FBPA inh-1 | GAPDH coupling enzyme counterscreen, biochemical, qHTS | Potency, µM (titrated, usually from 57.5 µM), for the others: top-dose activity change, negative = inhibition, actives largely listed as inhibitors | 1,500 compounds, 6% hits | AID 2795; further: on the % scale 0 is the no-effect control and ±100 the full control effect; nearly all actives have a fitted effect of over 55% in size
# Numbers without * were called inactive; ? = inconclusive; · = no result shown; [ ] = remark or other dose. Unless noted, the call rests on the fitted dose curve; in most records, active means well fitted curve in the direction sought with a large enough effect; inconclusive means small, poorly fitted or top-dose-only effect, or another doubt; inactive means no such curve, though single readings can be large; an effect the other way counts as inactive or inconclusive. Potency means the concentration at half of the fitted maximal effect.
SMILES,LmPK inhibitor,Giardia FBPA inh-1,Tb PYK inh,Sm TGR inh,RE007 growth inh,NS1 function inh,Giardia growth,Mammal cell tox,Giardia FBPA inh-2,Rabbit aldolase,GAPDH coupling
CCN(CC)S(=O)(=O)c1cccc(C(=O)N/N=C/c2ccccn2)c1,4%,18µM*,-8%,-10%,-14%,·,-30%,9%,9%,8%,7%
CCN1CCN(C(=S)c2ccc(OC)cc2)CC1,5%,4.5µM*,-30%,2%,10%,-2%,3%[38.3 µM],1%,-5%,3%,-8%
COc1ccc(S(=O)(=O)NNC(N)=S)cc1,4%,10µM*,-1%,5%,5%,·,-1%[38.3 µM],11%,0%,4%,8%
CC(C)CC(=O)Nc1nc2c(s1)CC(C(C)(C)C)CC2 (stereo not drawn),·,·,-3%,2%,·,·,·,·,·,·,·
CCN=c1scc(C)n1/N=C/c1cc(Br)c(O)c(Br)c1,-2%,-25%,-9%,?,-24%,·,·,·,·,·,·
COc1ccc(-n2cc(C(=O)N(CCN(C)C)Cc3ccccc3)c3ccccc3c2=O)cc1,·,·,-1%,-8%,·,·,·,·,·,·,·
O=C(NC(=S)Nc1ccccc1[N+](=O)[O-])c1cncc(Br)c1,1%,7.9µM*,0%,20µM*,-3%,-7%,11µM*,-4%,6%,5%,9%
CCN(C(=O)Cn1ncc2c(=O)oc3ccc(C)cc3c21)c1cc(OC)ccc1OC,·,·,0%,0%,·,·,·,·,·,·,·
S=c1[nH]nc(-c2ccn[nH]2)n1-c1ccccc1Cl,?,20µM*,?,-2%,13%,1%,45µM*,-11%,0%,-1%,5%
Oc1ccc2ccccc2c1Cc1c(O)ccc2ccccc12,·,·,·,·,·,-41%,·,·,·,·,·
COc1c(C(=O)NC(=S)Nc2nnn(C)n2)cc2ccccc2c1Br,1%,?,-6%,0%,-10%,0%,·,·,·,·,·
CCN(CC(=O)Nc1cccc(OC)c1)CC(=O)Nc1ccc(C)cc1Cl,-3%,16µM*,4%,-2%,20%,·,17%[10.4 µM],-4%,0%,-1%,7%
Cc1nn(C(=O)c2ccc(Cl)cc2)c(C)c1S(=O)(=O)N1CCOCC1,·,·,-5%,?,·,·,·,·,·,·,·
Cc1ccc(S(=O)(=O)c2c(N)n(Cc3ccco3)c3nc4ccccc4nc23)cc1,0%,-6%,-2%,?,0%,27%,·,·,·,·,·
O=[N+]([O-])c1nn(-c2ccc3c(c2)OCCO3)n(O)c1=Nc1ccccc1,0%,?,-14%,-6%,8%,-14%,·,·,·,·,·
c1cc(-c2nc3ccccc3o2)nc(-c2nc3ccccc3o2)c1,·,·,·,·,·,2%,·,·,·,·,·
CC(=O)c1cccc(NC(=S)NC(=O)c2cncc(Br)c2)c1,-6%,13µM*,-2%,?,9%,19%,-10%[10.4 µM],15%,9%,10%,7%
C=CCOc1ccccc1CN1CCCCCC1,-1%,18µM*,12%,11%,-20%,8%,-10%,0%,-2%,8%,3%
COCCOC(=O)c1c(N)n(Cc2ccco2)c2nc3ccccc3nc12,2%,7.1µM*,-2%,6%,-3%,-40%,-5%[38.3 µM],7%,-11%,-6%,-9%
NCc1c(O)ccc2ccccc12,6%,-10%,·,13µM*,·,-1%,-2%[38.3 µM],-9%,1.6µM*,?,?
COC(=O)[C@@]1(Cc2ccccc2)[C@H]2c3cc(C(=O)N(C)C)n(Cc4ccc(O)c(OC)c4)c3C[C@H]2CN1C(=O)c1ccccc1,·,-12%,·,·,·,·,·,·,·,·,·
Cc1cc(C(=O)NCC(=O)O)c(C)o1,1%,4%,1%,0%,6%,1%,·,·,·,·,·
Cc1ccc2c(c1)C1CN(C)CCC1N2C(=S)NC(=O)c1ccc(Br)cc1 (stereo not drawn),5%,16µM*,-13%,-15%,4%,·,8.9µM*,-8%,-12%,6%,7%
CCOc1ccc(C(CC(=O)O)N2Cc3ccccc3C2=O)cc1OC (stereo not drawn),·,·,-1%,8%,·,·,·,·,·,·,·
CCc1nc(C)ccc1OCC(=O)NCCCN(C)C,-18%,13µM*,27%,9%,-7%,5%,13%[10.4 µM],-1%,-1%,6%,-15%
SMILES,LmPK inhibitor,Giardia FBPA inh-1,Tb PYK inh,Sm TGR inh,RE007 growth inh,NS1 function inh,Giardia growth,Mammal cell tox,Giardia FBPA inh-2,Rabbit aldolase,GAPDH coupling
CCCCN(C)S(=O)(=O)c1ccc(C(=O)Nc2nnc(CSC)o2)cc1,0%,?,3%,-29%,58%,-65%,·,·,·,·,·
CC(C)(C)N(CC#CCC(O)(c1ccccc1)c1ccccc1)CCO,-1%,20µM*,-6%,-35%,18%,-1%,-6%,-3%,-2%,12%,9%
COc1ccc(OC)c(CCNC(=O)CS(=O)(=O)Cc2nc(-c3cccc(Cl)c3)oc2C)c1,·,·,1%,33%,·,·,·,·,·,·,·
O=C(NC(=S)Nc1cccnc1Cl)c1ccc(F)cc1,0%,14µM*,-1%,?,-13%,-18%,?,12%,5%,0%,12%
CCN(CC)c1ccc(C=C2C(=O)NC(=S)NC2=O)cc1,-18%,14µM*,?,16µM*,8%,1%,14µM*,0%,-10%,-1%,5%
COc1ccc2c(C)c(CCC(=O)NCCc3ccccc3OC)c(=O)oc2c1,·,·,2%,1%,·,·,·,·,·,·,·
COc1cccc(-c2nc3c(C#N)c[nH]n3c2NC2CCCC2)c1OC,·,·,3%,-2%,·,·,·,·,·,·,·
COc1cc(C(=O)Nc2c(C(=O)Nc3ccccc3F)oc3ccccc23)cc(OC)c1OC,·,·,-2%,-16%,·,·,·,·,·,·,·
